ADAM10 inh: inhibits human ADAM10; recombinant ADAM10, EDANS/DABCYL FRET peptide cleavage, 3 h; inhibition, % at 7 µM; actives 0.62% (n = 370,000); AID 720582;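 active = inhibition above a per-campaign cutoff equal to the mean of compounds falling between control-based bounds plus 3 SD, cut at about 20% in these data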
NR3A LBD binder: modulators (binders) of human NR3A ligand-binding domain. AID 1259313. actives 2.5% (n = 340,000). NR3A LBD differential scanning fluorimetry, Tm shift; 0% = protein alone, 100% = glycine-bound protein. Tm shift relative to glycine control, % at 25 µM;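 active = melting temperature shift of at least 10% of the positive control shift, at one fixed dose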
AHR act: activates the human aryl hydrocarbon receptor | P35869 | AHR-responsive luciferase reporter cells, luminescence | activation, % at 5 µM | actives 2.5% (n = 320,000); in the data active = activation above about 47%
proKLK7 act: activators of human kallikrein-7 zymogen | purified proKLK7, EDANS-DABCYL substrate fluorescence; 100% is mature enzyme control, 0% vehicle | actives 0.9% (n = 370,000) | activation, % at 7 µM | P49862;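 active = activation above the mean of all tested compounds plus 3 SD, computed per campaign excluding outliers beyond control limits, cut at about 13% in these data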
rCAG RNA binder: r(CAG) repeat RNA binding; TO-PRO-1 dye displacement fluorescence; inhibition, % at 3 µM; actives 1.3% (n = 370,000); AID 651821;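 active = inhibition above the plate cutoff, the mean of all test compounds on that plate plus 3 SD, cut at about 35% in these data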;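 also: higher means more dye released from RNA so lower well fluorescence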
ADAM17 inh: inhibitors of human ADAM17; P78536; AID 720648; inhibition, % at 6.95 µM; recombinant ADAM17, EDANS/DABCYL FRET peptide cleavage; actives 0.83% (n = 370,000);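 active = inhibition above the mean of compounds lying between control limits plus 3 SD, set per campaign, cut at about 8.5% in these data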
Target sequence (P78536 215-824 limits assumed): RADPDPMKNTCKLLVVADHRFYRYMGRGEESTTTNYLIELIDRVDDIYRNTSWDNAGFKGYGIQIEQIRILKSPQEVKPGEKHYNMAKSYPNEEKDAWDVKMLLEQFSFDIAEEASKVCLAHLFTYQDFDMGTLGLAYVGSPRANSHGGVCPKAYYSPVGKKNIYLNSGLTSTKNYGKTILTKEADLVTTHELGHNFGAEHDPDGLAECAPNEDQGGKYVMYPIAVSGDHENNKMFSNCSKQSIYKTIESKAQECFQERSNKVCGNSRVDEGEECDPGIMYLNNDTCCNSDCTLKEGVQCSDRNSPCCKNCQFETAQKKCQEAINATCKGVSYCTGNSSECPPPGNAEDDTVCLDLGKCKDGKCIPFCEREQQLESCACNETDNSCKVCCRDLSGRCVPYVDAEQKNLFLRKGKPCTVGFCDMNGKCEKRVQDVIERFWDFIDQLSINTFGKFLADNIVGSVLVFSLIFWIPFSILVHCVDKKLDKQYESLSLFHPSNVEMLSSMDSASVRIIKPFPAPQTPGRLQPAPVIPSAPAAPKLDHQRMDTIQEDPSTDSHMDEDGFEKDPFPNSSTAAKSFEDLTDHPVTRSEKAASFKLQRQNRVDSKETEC
Each line names hits and unclear results; the compound was inactive in the other large screens. A selection: hits, their analogues and other compounds. The true share with any hit is near 7%.

COCCNC(=O)C(=O)NCC1OCCN1S(=O)(=O)c1ccc(C)cc1 (stereo not drawn)	NR3A LBD binder 14
Cc1c(C(=N)C(C#N)C#N)c(=N)oc2c1ccc1ccccc12	AHR act 64.7
COc1ccc(C2NC(=S)NC(O)(C(F)(F)F)C2C(=O)c2cccs2)cc1 (stereo not drawn)	none
COc1ccc(-c2cn3cc(C)ccc3n2)cc1F	none
Cc1nn(-c2cccc(Cl)c2)nc1C(=O)O	none
COCc1[nH]nc2c1C(c1ccc(C)cc1)N(Cc1ccccc1)C2=O (stereo not drawn)	none (no result: NR3A LBD binder, AHR act)
CCN(CC(=O)Nc1ccc(NC(C)=O)cc1)C(=O)CSCC(=O)Nc1ccc(C)cc1	none
COc1ccc(C(=O)Nc2cccc(-c3cc4ccccc4oc3=O)c2)cc1[N+](=O)[O-]	NR3A LBD binder 11
C/C(=N\NC(=O)C1CC1)c1cccc(NC(=O)c2cccc(Cl)c2)c1	none (no result: ADAM10 inh, NR3A LBD binder, proKLK7 act, rCAG RNA binder, ADAM17 inh)
O=C(Nc1ccccc1)Nc1ccc(Br)cc1F	NR3A LBD binder 12
CCCCCCC(=O)Nc1ccc(S(=O)(=O)Nc2onc(C)c2C)cc1	none
CCc1ccc2c(Cl)c(C(=O)N/N=C/c3c[nH]c4ccccc34)sc2c1	NR3A LBD binder 24
O=C(N/N=C/c1cc2c(cc1[N+](=O)[O-])OCO2)c1cccnc1	AHR act 51
O=S(=O)(N/N=C1/CCCc2ccccc21)c1ccc(Br)cc1	none
COC(=O)c1ccc(Cn2nc(C(F)(F)F)cc2C)cc1	NR3A LBD binder 17
CCCC(=O)NC(c1ccccc1OC)c1ccc2cccnc2c1O (stereo not drawn)	none (no result: ADAM10 inh, proKLK7 act, rCAG RNA binder, ADAM17 inh)
NNC(=O)c1ccc(COc2cccc3ccccc23)o1	AHR act 69
COC(=O)C1CN(Cc2ccc(F)cc2)CCS(=O)(=O)N1Cc1cn(Cc2ccccc2)nn1 (stereo not drawn)	none (no result: NR3A LBD binder, AHR act)
COc1ccc(N2C(=O)CN=C2Nc2nc(C)cc(C)n2)cc1	AHR act 76
COc1ccc(-n2cnc(=S)[nH]c2=S)cc1	NR3A LBD binder 17.7 (no result: AHR act)
COc1ccccc1Nc1cc(C)nc2c(C)cccc12	none (no result: NR3A LBD binder, AHR act)
O=[N+]([O-])c1cc(-c2csc(NCCc3nc4cc(C(F)(F)F)ccc4n3CCCO)n2)ccc1Cl	NR3A LBD binder 17
COC(=O)[C@H](CCSC)NC(=O)Nc1cccc(Br)c1	NR3A LBD binder 17
CC(=O)Oc1ccc([C@@H]2COc3c(ccc4c3C=CC(C)(C)O4)C2)c(OC(C)=O)c1	none
CC(Cc1ccccc1)N/C=C1/CC(=O)NC1=O (stereo not drawn)	NR3A LBD binder 14
O=C(CSc1nnc(-c2n[nH]c3ccccc23)n1-c1ccccc1)Nc1cccc(Cl)c1	NR3A LBD binder 22
O=C(NCc1cccc(C(F)(F)F)c1)O[C@H]1CC[C@@]23CCCN2C(=O)CCC[C@H]3C1	none (no result: NR3A LBD binder, AHR act, proKLK7 act, rCAG RNA binder)
CCOc1ccc(-n2c(SCC(=O)c3ccc4ccccc4c3)nnc2-c2cccc(Cl)c2)cc1	none (no result: NR3A LBD binder, AHR act)
CCCc1nc2cc3c(cc2[nH]1)n(C)c(=O)n3C	AHR act 75.2
Brc1ccc(OCCCOc2cccc3cccnc23)cc1	none
Cc1cccc(-c2cc(C(=O)NCc3ccccn3)c3ccccc3n2)c1	NR3A LBD binder 16
COc1ccc(-c2csc(NC(=O)CSc3nc(C)cs3)n2)cc1	none
COc1ccc(C)cc1NS(=O)(=O)c1ccc2c(c1)N(C)CCO2	NR3A LBD binder 18
Cc1ccccc1C(=O)NC1CCCCN(Cc2cccc(F)c2)C1=O (stereo not drawn)	none (no result: NR3A LBD binder, AHR act)
CCn1c2ccc(OC)cc2c2nc3ccccc3nc21	none
COC(=O)C[C@H]1CC[C@H]2[C@H](COc3ccc(NS(=O)(=O)c4cccc(OC)c4)cc3C(=O)N2C)O1	none (no result: NR3A LBD binder, AHR act)
O=c1[nH]c(=O)n2c(c1-c1ccccc1)OC(CBr)C2 (stereo not drawn)	none (no result: NR3A LBD binder, AHR act)
CCOC(=O)C1CSCCS(=O)(=O)N1Cc1ccc(F)cc1 (stereo not drawn)	none (no result: NR3A LBD binder, AHR act)
CCOc1ccc(NC(=O)c2ccc(Cn3nc(C)cc3C)o2)cc1	AHR act 47.1
C#CCNC(=O)C[C@H]1C[C@@]2(C(=O)OC)C(=C[C@H](C(C)C)O[C@@H]2C2CC2)N(Cc2ccc(Cl)cc2Cl)C1=O	none (no result: NR3A LBD binder, AHR act)
CCCCN(C(=O)NC(=O)Nc1ccccc1OC)S(C)(=O)=O	AHR act 58
CN1CCCCC(NC(=O)c2c(F)cccc2F)C1=O (stereo not drawn)	none (no result: NR3A LBD binder, AHR act)
CCOC(=O)c1nnc(-c2ccc(C)cc2)nc1N1CCSCC1	AHR act 57
Cc1csc(NC(=O)c2cnc3ccccc3n2)n1	AHR act 57
COc1ccccc1NC(=O)CC1C(=O)NCCN1C(=O)Nc1ccc(Cl)c(Cl)c1 (stereo not drawn)	NR3A LBD binder 12
O=C(NCCCn1ccnc1)Nc1ccc2c(c1)OCO2	AHR act 50
COc1cc(OC)cc(-c2cc3cc(F)ccc3cn2)c1	none
Cn1c(NCc2ccco2)nc2c1c(=O)n(Cc1ccc(Cl)cc1)c(=O)n2C	NR3A LBD binder 15
COCC(=O)N1CCC(C(=O)NC2CCCc3ccccc32)CC1 (stereo not drawn)	none (no result: NR3A LBD binder, AHR act)
N#Cc1ccccc1NC(=O)Nc1cccc(Cl)c1	none
C[C@H](CO)N1C[C@H](C)[C@@H](CN(C)C(=O)Nc2ccc(C(F)(F)F)cc2)Oc2c(NC(=O)Nc3ccccc3)cccc2C1=O	NR3A LBD binder 15
CCOc1ccc(-c2cn3ccccc3n2)cc1	none
O=C(Nc1cc(S(=O)(=O)Nc2ccccc2Cl)ccc1O)c1sc2cc(Cl)ccc2c1Cl	NR3A LBD binder 150
COc1ccc(-c2csc3ncnc(N4CCN(c5cccc(OC)c5)CC4)c23)cc1	none
CCOC(=O)c1ccc(NC(=O)CSc2nc(C)cc(=O)[nH]2)cc1	none (no result: ADAM10 inh, proKLK7 act, rCAG RNA binder, ADAM17 inh)
CCc1ccc(C2NC(=S)NC3=C2C(=O)CC(C)(C)C3)cc1 (stereo not drawn)	NR3A LBD binder 21
O=C(Nc1cc(S(=O)(=O)N2CCCCC2)ccc1Cl)c1ccncc1	none
COc1ccc2ccccc2c1CN1CCN(c2ncc(Cc3ccccc3)cn2)CC1	none (no result: NR3A LBD binder, AHR act)
COC(=O)c1ccc(N)cc1O	none
O=CN(/C=C1\Sc2ccccc2C1=O)Cc1ccccc1	NR3A LBD binder 22
N#CC1C(C#N)N2CCCN2C1c1ccc(Cl)cc1 (stereo not drawn)	AHR act 48.4
Cc1ccc(CN2CC=CS2(=O)=O)cc1	none (no result: NR3A LBD binder, AHR act)
CC1(C)CC(=O)C2=C(C1)NC(SCC(=O)Nc1ccccc1)=C(C#N)C21CCCCC1	NR3A LBD binder 12
CC(C)NC(=O)N(C)C[C@H]1Oc2c(NC(=O)Nc3ccc(C(F)(F)F)cc3)cccc2C(=O)N([C@H](C)CO)C[C@@H]1C	none
O=C1CCCc2oc3c(cc(NS(=O)(=O)c4ccc5c6c(cccc46)C(=O)N5)c4ccccc43)c21	AHR act 54, proKLK7 act 26, rCAG RNA binder 46
COC(=O)C1CN(Cc2ccccc2)CCS(=O)(=O)N1Cc1cn(Cc2ccccc2)nn1 (stereo not drawn)	none (no result: NR3A LBD binder, AHR act)
O=C(CSc1nnc(-c2ccc(O)cc2)o1)Nc1ccc2c(c1)OCCO2	none
